PubChem BioAssay (NCI)
The panel holds about 83,000 compounds, 20% with a hit somewhere; the sample as a whole holds those more often.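 Negative percent growth values reflect cell death: -40 means 40% of the cells present at the start died, and -100 means all died.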 Calls of active or inactive are those of the source. The calls were made as follows: active = growth percent below 10; inactive = the rest.

tested on: HL-60(TB) leukemia; assay: NCI-60 one-dose screen, 48 h (100 = growth as untreated, 0 = no growth, -100 = all killed); settings: 10 µM unless noted

Compound | growth
COc1ccc(/C=C2\CS(=O)(=O)C/C(=C\c3ccc(OC)cc3)C2=O)cc1 | -29.8% (active)
COc1ccc(-c2nnc(N3CCN(C(=O)CN4CCN(c5ccc(OC)cc5)CC4)CC3)nc2-c2ccc(OC)cc2)cc1 | -71.6% (active)
Cc1cc(Nc2nc(SCc3ccc(C(=O)Nc4ccc(F)cc4N)cc3)nn3cccc23)n[nH]1 | -26.4% (active)
O=C(Cc1nc2ccc([N+](=O)[O-])cc2nc1CC(=O)c1ccccc1)c1ccccc1 | 31.5% (inactive)
Cc1ccc(S(=O)(=O)OC[C@@]2(C)CC[C@]3(C)CC[C@]4(C)C(=C3C2)C=C[C@@H]2[C@@]3(C)CCCNC(C)(C)[C@@H]3CC[C@]24C)cc1 | -58.4% (active)
CCCC(=O)OCC1OC(n2cnc3c(=S)nc[nH]c32)C(OC(=O)CCC)C1OC(=O)CCC (stereo not given) | 32.1% (inactive)
COc1ccc(CNCCCN2C(=O)c3ccc4c5c(ccc(c35)C2=O)C(=O)N(CCCNCc2ccc(OC)c(OC)c2OC)C4=O)c(OC)c1OC | -61.3% (active)
CC(C)[C@H]1COC(=O)N1[C@@H]1C(=O)N([C@@H](CCC(=O)N2CCN(C3CCCC3)CC2)C(=O)N[C@@H]2CCCc3ccccc32)[C@@H]1/C=C/c1cccc(Cl)c1 | 5.13% (active)
COc1cc(/C=C/C(=O)N2c3ccccc3CC2C)c(OC)c2c1OCO2 (stereo not given) | 91.7% (inactive)
O=C(Nc1ccc(CN2CCOCC2)c(C(F)(F)F)c1)c1nc2ccc3[nH]ncc3c2c2c1CCCC2 | 98.1% (inactive)
N#CCC1CCCC1 | 102% (inactive)
CN1CCN(Cc2ccc(NC(=O)c3cncc(C#Cc4c(N)ncc5ccc(F)cc45)c3)cc2C(F)(F)F)CC1 | 17.4% (inactive)
O=C(Nc1ccccc1Cl)Oc1ccc2ccccc2c1 | 72.3% (inactive)
C/C(=C(\c1ccc(OCCN2CCCCCC2)cc1)c1ccc(OC(=O)Cc2ccccc2)cc1)c1ccc(Cl)cc1 | -60% (active)
CCOC(=O)Nc1nccs1 | 100% (inactive)
COc1ccc(C(=S)N2CCN(c3cccc(Cl)c3)CC2)cc1 | 130% (inactive)
Cc1ccc(Nc2nc(-c3ccc(F)cc3)c(C#N)c(=O)n2C)cc1 | 90.1% (inactive)
COc1cc(OC)c(/C=C/C(=O)c2c(N)cc(OC)cc2OC)c(OC)c1 | 12.7% (inactive)
CC(=O)c1cnc2ccc(-c3cc(Cl)c(O)c(Cl)c3)nc2c1NC1CCC(CN(C)C)CC1 (stereo not given) | -14.8% [2.5 µM] (active)
CCCCN1C(=O)CC(SC2CC(=O)N(CCCC)C2=O)C1=O (stereo not given) | 132% (inactive)

Compound | growth
COc1ccc(/C=C2\NC(=S)NC2=O)cc1 | 91.6% (inactive)
CN(CCCCCl)P(=O)(OCc1ccc([N+](=O)[O-])o1)C(F)(F)C[C@H](NC(=O)CNC(=O)c1ccc(N=[N+]=[N-])cc1)C(=O)NCCc1ccc(O)cc1 (stereo not given in full) | 62.6% (inactive)
O=C(Nc1ccccc1Cl)c1cnc2ccc(C3CCNCC3)cn12 | 103% (inactive)
C=C(C)[C@@H]1CC[C@]2(C(=O)N3CCN(C)CC3)CC[C@]3(C)[C@H](CC[C@@H]4[C@@]5(C)CC[C@H](OCCC#N)C(C)(C)[C@@H]5CC[C@]43C)[C@@H]12 | 73.8% (inactive)
c1ccc(C2Cc3ccccc3C2=NC2CCCCC2)cc1 (stereo not given) | 98.2% (inactive)
O=C1/C(=C/c2ccccc2[N+](=O)[O-])COc2ccc(O)c(O)c21 | -29.2% (active)
C[C@H]1C=C(C[C@@H](O)CC#CC#CCCCCC[C@@H](O)[C@H]2CCC(=O)O2)C(=O)O1 | 99.1% (inactive)
Cc1nc2ccccc2c(/C=C/c2ccc(Cl)cc2)c1C(=O)/C=C/c1cccs1 | 59.5% (inactive)
COc1ccc(N2C(=O)C(Oc3ccccc3)C2c2ccc(C)cc2)cc1 (stereo not given) | 85.4% (inactive)
C/C=C/C=N/NC(=S)Nc1ccccc1 | 81.7% (inactive)
COc1cc2c(c(OC)c1OC)-c1ccc(N=NC(N)=S)c(=O)cc1[C@@H](NC(C)=O)CC2 | -17.7% (active)
CCC(=O)NC(O)C(Cl)(Cl)C(C)Cl (stereo not given) | 119% (inactive)
N#Cc1c2c(nc3n[nH]c(N)c13)CCCC2 | 87.3% (inactive)
Cn1c(O)c(C(/C=C/c2ccccc2)=Nc2ccccc2N)c(=O)n(C)c1=O | -39.4% (active)
CCN1CCN(Cc2ccc(NC(=O)Nc3nc(-c4cc(OC)c(OC)c(OC)c4)cs3)cc2C(F)(F)F)CC1 | 8.19% (active)
CNC(=O)c1cc(Oc2ccc(NC(=O)c3[nH]c(SC)nc3-c3ccc(F)cc3)cc2)ccn1 | 78.6% (inactive)
CCOc1ccccc1NC(=O)c1cc2ccccc2cc1O | 48.8% (inactive)
O=C(O)C(c1ccccc1)C(O)c1ccccc1 (stereo not given) | 97.8% (inactive)
Cc1nccc2c3ccc(OCc4cn(-c5ccc(Cl)cc5)nn4)cc3n(CC(C)C)c12 | -49.4% (active)
COc1ccc(S(=O)(=O)NC2c3ccccc3CC2O)cc1OC (stereo not given) | 103% (inactive)
